Where “and” joins values, the source holds several entries; their conditions need not be identical. Identical values can stand only once. About 83,000 compounds went through this panel and 20% of them were active in at least one assay; those are over-represented in the sample as a whole.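 Assay: single dose, 48 h. Readout: percent growth (0 = no net growth; negative = cell death). Active: <10.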 Calls of active or inactive are those of the source.
Columns and labels:
Assay in all cases: NCI-60 one-dose screen, 48 h (100 = growth as untreated, 0 = no growth, -100 = all killed)
Conditions in all cases: 10 µM unless noted
[1] = test system: SK-MEL-2 melanoma
[2] = test system: EKVX NSCLC
[3] = test system: SN12C renal
[4] = test system: UO-31 renal
[5] = test system: TK-10 renal
[6] = test system: ACHN renal
[7] = test system: CAKI-1 renal
[8] = test system: CCRF-CEM leukemia
[9] = test system: MOLT-4 leukemia
[10] = test system: A498 renal

Measured: growth

O=C(Nc1ccc(-c2ccc3c(c2)NC(=O)/C3=C\c2ccc[nH]2)cc1)Nc1ccc(Cl)c(Cl)c1
inactive: [1] 88.9% | [2] 46.5% | [3] 68.7% | [4] 54.9% | [5] 77.6% | [6] 53.7% | [7] 39.1% | [8] 33.1% | [9] 33.5%

COc1ccc2[nH]cc(-c3cc4nc(-c5cn(C)c6ncccc56)cc(N)n4n3)c2c1
active: [6] 7.66% | [7] -65.2% | [8] -34.3% | [9] -9.04%
inactive: [1] 97.2% | [2] 55.1% | [3] 26.2% | [4] 12.3% | [5] 78.1%

COc1ccc(/C=C/c2nc3ccccc3c(=O)n2CC(=O)Nc2ccccc2)cc1
active: [3] 8.23% | [4] -33% | [5] -9.9% | [6] -60%
inactive: [1] 81.2% | [2] 63.1% | [7] 35.1% | [8] 88.3% | [9] 86.7%

Fc1ccc(F)c(CNc2nc(SCCN3CCOCC3)nc3c2cnn3CC(Cl)c2ccc(Br)cc2)c1 (configuration not stated)
active: [1] 5.82% | [4] 9.3% | [9] -22.6%
inactive: [2] 45.1% | [3] 28.9% | [6] 10.6% | [7] 26.7% | [10] 64.8% | [8] 11.1%

COc1ccc(-n2c(NC(=O)N3CCN(C)CC3)c(C#N)c3ccccc32)cc1
inactive: [1] 72.9% | [2] 12.3% | [3] 23% | [6] 21.9% | [7] 15% | [10] 139% | [8] 60.5% | [9] 43.9%
active: [4] -15.6%

CC1=C(C)C(=O)C(N2CCSCC2)=CC1=O
inactive: [1] 94.6% | [2] 92.6% | [3] 100% | [4] 76.2% | [5] 130% | [6] 96.6% | [7] 93.2% | [8] 81% | [9] 86.3%

O=C(CSc1nc2sc3c(c2c(=O)n1-c1ccc(Cl)cc1)CCCC3)N/N=C/C=C/c1ccccc1
active: [1] -29.3% | [10] -40.8% | [8] -33.7% | [9] -24.4%
inactive: [2] 39.7% | [3] 15.4% | [4] 85.1% | [6] 25.3% | [7] 38.5%

NC1(c2ccc(-c3ccc4ncnc(NCc5ccccc5)c4c3)cn2)COC1
inactive: [1] 112% and 113% | [2] 111% and 100% | [3] 105% and 101% | [4] 99.8% and 85.4% | [6] 102% and 109% | [7] 94.8% and 103% | [10] 118% and 134% | [8] 106% and 102% | [9] 112% and 101%

CN1C(=O)C(O)(CC(=O)c2cc3ccccc3oc2=O)c2ccccc21 (configuration not stated)
inactive: [1] 111% | [2] 90.1% | [3] 88.8% | [4] 57.3% | [6] 98.1% | [7] 86.1% | [10] 162% | [8] 92% | [9] 83.4%

COc1ccc2[nH]c(=O)c(CSc3ccccc3Nc3nccc(-c4ccc(Cl)cc4)n3)cc2c1
inactive: [1] 57.9% | [2] 60% | [4] 45.8% | [5] 90.3% | [6] 31% | [8] 28.4%
active: [3] -2.68% | [7] -1.64% | [9] -2.12%

CS(=O)(=O)Nc1cccc(-n2cnc3cc(-c4ccc(O)cc4)ccc32)c1
inactive: [1] 27.2% | [2] 51.6% | [3] 41.1% | [4] 44.3% | [6] 49.7% | [7] 30.6% | [10] 149% | [8] 22.2% | [9] 24.4%

COc1ccc(NC(=O)N/N=C/c2c[nH]c3ccccc23)cc1
active: [1] -10.7%
inactive: [2] 43.1% | [3] 34.4% | [4] 40.3% | [6] 51.1% | [7] 44% | [10] 85.5% | [8] 21% | [9] 20.5%

CCC(=O)c1cc(C(=O)OC)c2ccc3c4ccccc4ccc3n12
inactive: [1] 105% | [2] 83.6% | [3] 57.9% | [4] 52.9% | [7] 42.7% | [10] 136% | [8] 97.8% | [9] 94.8%
active: [6] 0.659%

O=C(N/N=C/c1ccc(Br)o1)c1[nH]c2ccc(Br)cc2c1-c1ccccc1
inactive: [2] 12.6%
active: [1] 3.4% | [3] -59.1% | [4] -34% | [5] 9.96% | [6] -21.3% | [7] 2.87% | [8] 4.07% | [9] -0.952%

Cn1cc(-c2cc3nc(-c4c[nH]c5ccccc45)cc(N)n3n2)c2ccccc21
inactive: [2] 55.1% | [7] 29.7%
active: [1] -65.5% | [3] -78.5% | [4] -61.2% | [5] 8.91% | [6] -73.9% | [8] -38.1% | [9] -19.4%

CCCCCCCCCCCCCCCCCC(=O)Nc1ccc(OC)cc1
inactive: [1] 102% | [2] 94.7% | [3] 99.7% | [4] 88.8% | [6] 105% | [7] 98% | [10] 105% | [8] 86.4% | [9] 102%

COc1cc(/C=C/C(=O)c2ccc(S(=O)(=O)NCCNc3nc(N(C)C)nc(N4CCOCC4)n3)cc2)cc(OC)c1OC
inactive: [1] 81.4% | [2] 36.3% | [4] 12.8% | [5] 13.5% | [7] 39.4%
active: [3] -22% | [6] -100% | [8] -27.9% | [9] -40.2%

Cn1ncc2c(N)nc(Oc3ccccc3-c3ccccc3)nc21
active: [1] -4.9% | [9] 8.1%
inactive: [2] 41.6% | [3] 43.3% | [4] 48.1% | [5] 65.1% | [6] 51.6% | [7] 29% | [8] 25.5%

CN(C)c1nc(NCCNS(=O)(=O)c2ccc(C(=O)/C=C/c3ccc(Cl)cc3)cc2)nc(N2CCOCC2)n1
inactive: [1] 68.9% | [2] 49.6% | [3] 53.4% | [5] 62.5% | [6] 21.8% | [10] 87.6%
active: [7] -61.2% | [8] 3.45% | [9] 3.71%

Cc1ccccc1NC(=O)c1cccc(NC(=O)CCl)c1
active: [8] 8.03%
inactive: [1] 92.9% | [2] 97% | [3] 15.4% | [5] 88.2% | [6] 22.8% | [7] 74.5% | [10] 105% | [9] 29.7%

N#Cc1cc(-c2ccnc(Nc3ccc(N4CCN(C5COC5)CC4)cc3)n2)ccc1N1CCCC1
inactive: [1] 84.5% | [2] 90.9% | [3] 52.1% | [4] 30.5% | [6] 50.3% | [7] 18.1% | [10] 71.2% | [8] 43.4% | [9] 40.4%

Cn1cc(-c2cc(N)n3nc(-c4c[nH]c5ccccc45)cc3n2)c2cc(F)ccc21
inactive: [1] 51.6% | [2] 60.2% | [3] 47.1% | [5] 50.6% | [6] 31.7% | [7] 77.5% | [10] 99% | [9] 25.7%
active: [8] -0.0318%

CC(C)(C)OC(=O)N1CCC2(CC1)Oc1ccccc1[C@H]1CC(c3ccc(Br)cc3)=NN12
inactive: [1] 71.9% | [2] 56.6% | [3] 71.2% | [4] 43% | [6] 60% | [7] 41.1% | [8] 58.2% | [9] 47%

COc1cc(/C=C/C(=O)c2cnn(-c3cc(=O)[nH]c4ccc(C)cc34)c2C)cc(OC)c1OC
active: [1] -73.1% | [2] -9.39% | [4] -45.8% | [6] -8.39% | [10] 8.36% | [8] -22.2% | [9] -8.06%
inactive: [3] 10.4% | [7] 16.4%

CCCCCCCCc1ccc(C(=O)Nc2ccc(C)c(OP(=O)(O)O)c2)cc1
inactive: [1] 109% | [2] 101% | [3] 95.1% | [5] 107% | [6] 103% | [7] 102% | [10] 107% | [8] 42.9% | [9] 78.3%

NC(=O)c1ccc(-c2ccc3ncnc(N4CCc5cc(F)c(Cl)cc54)c3c2)cn1
inactive: [1] 95.2% | [2] 19.5% | [3] 61.9% | [5] 28.2% | [6] 30.3% | [7] 31.1% | [10] 74.7% | [8] 44.2% | [9] 18.4%

O=C(N/N=C/c1occc1Br)c1[nH]c2ccc(Br)cc2c1-c1ccccc1
active: [1] -88.8% | [2] -94.1% | [3] -83.8% | [4] -87.1% | [6] -100% | [7] -91.5% | [10] -89.6% | [8] 4.68% | [9] -15.2%
